IL-1B inflam inh = inhibitors of inflammasome signaling (IL-1 beta secretion). 4.7% of 360,000 active. AID 743279. activity change, % at 57.5 µM. THP-1 LPS/ATP IL-1B secretion, AlphaLISA, 16 h; stronger effect = lower value; in the data active = activity change below about -50%; inconclusive = mostly about -30% to -49%
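THP-1 cells pretreated 1 hr with compounds (up to 57.5 uM final), then stimulated with LPS (250 ng/mL final) plus ATP (1.25 mM final); secreted IL-1B measured by AlphaLISA after 16 hr, decreased signal indicating inhibition.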
DT40 TDP1 CPT = growth inhibition of DT40 Tdp1-/-;hTDP1 cells with camptothecin (screen for TDP1 inhibitors). chicken DT40 Tdp1-/-;hTDP1 cells + 20 nM CPT, ATP luminescence, 48 h. 12% of 420,000 active. AID 686979. Potency, µM (doses to about 46.2 µM), without a hit: at the top dose activity change, negative = growth inhibition, actives largely listed as inhibitors; note: potency is the fitted concentration of half-maximal effect; nearly all actives have a fitted effect of over 55% in size
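Chicken DT40 Tdp1-/- cells stably complemented with human TDP1 were seeded at 400 cells/well in medium containing 20 nM camptothecin, exposed to pin-transferred compounds, and grown at 37 °C for at least 48 hr. Viability was read as ATP luminescence.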
TDP1 cell noCPT = qHTS for Inhibitors of human tyrosyl-DNA phosphodiesterase 1 (TDP1): qHTS in cells in absence of CPT. DT40 Tdp1-/- hTDP1 cells, no CPT, ATP luminescence, 48 h. Potency, µM (doses to about 46.2 µM), for inactives: at the top dose activity change, negative = growth inhibition, hits mostly inhibitors. 15% of 420,000 active. AID 686978, 2013; note: potency is the fitted concentration of half-maximal effect; nearly all actives have a fitted effect of over 55% in size
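Growth of hTDP1-complemented DT40 Tdp1-knockout cells is measured by ATP luminescence after at least 48 hr compound exposure at 37 °C, with DMSO substituting for the 20 nM CPT used in the parallel screen.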
HT1080 IDH1KD tx = HT-1080 IDH1 knockdown cell toxicity (counter line); HT-1080 IDH1 knockdown viability, ATP luminescence, 48 h; Potency, µM (top dose mostly 46.1 µM), for the others: at the highest dose activity, negative = toxicity, actives largely listed as cytotoxic; 2% of 360,000 active; AID 686971;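 note: potency is the fitted concentration of half-maximal effect; 0% = DMSO wells and -100% = cell-free medium wells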
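Cytotoxicity counter-line: IDH1KD HT-1080, 48 h, CellTiter-Glo. Curves classed by r2, magnitude and activity.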
HT1080-NT tox = kills 2HG-producing HT-1080-NT fibrosarcoma cells; HT-1080-NT fibrosarcoma viability, CellTiter-Glo ATP luminescence, 48 h; Potency, µM (titrated, usually from 46.1 µM), inactives show at the highest dose activity, negative = less viability, actives largely listed as cytotoxic; 1.6% of 360,000 active;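 note: NT is the 2HG producing partner of a matched IDH1 knockdown line; potency is the fitted concentration of half-maximal effect; 0% = DMSO-treated cells and -100% = media-only wells without cells; nearly all actives have a fitted effect of over 55% in size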
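Read-out is CellTiter-Glo luminescence after 10 minutes at room temperature, following 48 hours' compound treatment of HT-1080-NT cells (750 cells/well, RPMI, 5% FBS, 37 degrees C).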
Starred values were filed as active, the others as inactive; i = inactive; ? = inconclusive; . = no result shown; [ ] = dose if it differs, or a comment. Compounds with a hit are over-represented: about 19% of the library has one in this group of screens. Unless noted, calls come from the whole dose curve; as a rule, active = well fitted curve in the direction sought with a large enough effect; inconclusive = small, poorly fitted or top-dose-only effect, or another doubt; inactive = no such curve, though single readings can be large; an effect the other way counts as inactive or inconclusive. Unless noted, % is set by controls: 0 for no effect and ±100 for the full control effect.

SMILES	IL-1B inflam inh	DT40 TDP1 CPT	TDP1 cell noCPT	HT1080 IDH1KD tx	HT1080-NT tox
Cc1cc2[nH]c(=O)c(=O)[nH]c2cc1S(=O)(=O)N1CCN(c2cccc(C(F)(F)F)c2)CC1	10	-9%	?	-20%	-1%
NS(=O)(=O)c1cccc(NC(=O)CCC(=O)c2cccs2)c1	42	-21%	-10%	15%	12%
COCc1ccc(C(=O)N2CCCC(Nc3ccc4c(c3)OCCO4)C2)o1 (centres undefined)	-3	-2%	-8%	9%	1%
O=C(C1CCN(S(=O)(=O)c2c(Cl)cccc2Cl)CC1)N1CCCC1	14	-15%	-24%	-11%	-4%
COc1ccc(NC(=O)c2cc(N3C(=O)C4C5CCC(C5)C4C3=O)ccc2Cl)c(OC)c1 (centres undefined)	-8	?	-57%	2%	-16%
CCCCNc1c(-c2ccc(SC3CCCCC3)cc2)nc2cnccn12	-13	15µM*	?	?	?
O=C(c1cc(COc2ccccc2)on1)N1CCCC(CN2CCOCC2)C1 (centres undefined)	9	-27%	15%	14%	-1%
Cc1cc(C(=O)N/N=C/c2cccc([N+](=O)[O-])c2)c(C)n1-c1ccccc1	-16	?	23µM*	-14%	-1%
C=CCSc1ncc(C#N)c(N)n1	14	11%	-29%	-3%	4%
COc1ccc(CCNC(=O)CSc2nc(O)c(C(C)C)c(=O)[nH]2)cc1OC	0	-3%	-3%	17%	-2%
COc1ccc(/C=C/CN2CCC(Oc3ccc(C(=O)N4CCCCC4)cc3)CC2)cc1	i	?	15µM*	-5%	1%
CCc1cc(/C(Cc2ccc3ccccc3n2)=N\O)c(O)cc1O	-101*	?	?	-8%	-10%
O=C(CS(=O)(=O)c1ccccc1)Nc1nnc(-c2cccs2)o1	6	-15%	-17%	-9%	-8%
Cc1cc(C)c(S(=O)(=O)N2CCN(C(=O)c3ccc(-n4cncn4)c([N+](=O)[O-])c3)CC2)c(C)c1	-4	?	13µM*	0%	-3%
CC1(C(=O)NCc2cccc(C(F)(F)F)c2)CCN1C1Cc2ccccc2C1 (centres undefined)	12	?	21µM*	?	?
O=C(Nc1cccc(C(F)(F)F)c1)N1CCN(C(=O)Nc2cccc(C(F)(F)F)c2)CC1	39	-10%	-9%	-11%	-2%
O=S(=O)(Nc1ccc(Cl)cn1)c1ccc(F)cc1	17	13%	17%	16%	7%
O=C(NCc1ccccc1Cl)c1csc(COCCO)n1	0	-3%	-23%	5%	14%
O=c1c2c(-c3cccs3)csc2ncn1-c1ccccc1	-2	-28%	?	-6%	-17%
CCO[C@@H]1OC(C(=O)NCc2ccccc2)=C[C@H](c2ccc(Br)cc2)[C@H]1CCCO	0	23µM*	?	1%	0%
Cc1onc(-c2ccccc2Cl)c1C(=O)OCC(=O)Nc1cccc(S(=O)(=O)N2CCOCC2)c1	-7	?	?	-7%	?
Cn1cc(-c2cc3n(n2)CCC(=O)N3CCCC(=O)NCc2ccccc2Cl)c2ccccc21	.	16µM*	13µM*	.	.
Cc1ncc2c(c1CNS(=O)(=O)N(C)C)CCN(C(=O)/C=C/c1ccccc1)C2	.	6%[9.04 µM]	-9%	.	.
CCOC(=O)Oc1c(OC)cc(C(=O)O[C@@H]2C[C@@H]3CN4CCc5c([nH]c6cc(OC)ccc56)[C@H]4C[C@@H]3[C@H](C(=O)OC)[C@H]2OC)cc1OC	0	23µM*	13µM*	?	15µM*
O=C(C[C@H]1C[C@@H]2c3cc(NC(=O)c4ccc5c(c4)OCO5)ccc3O[C@@H]2[C@H](CO)O1)NCc1cc(F)ccc1F	-5	?	26µM*	0%	-1%
SMILES	IL-1B inflam inh	DT40 TDP1 CPT	TDP1 cell noCPT	HT1080 IDH1KD tx	HT1080-NT tox
COCCNc1nc(-c2cccc(OC)c2)nc2ccccc12	.	18µM*	6.5µM*	.	.
CC1(c2ccc(Cl)cc2)NC(=O)N(CC(=O)NC(=O)NCc2ccco2)C1=O (centres undefined)	-8	20%	1%	?	-24%
CC1c2ccsc2CCN1S(=O)(=O)c1ccccc1 (centres undefined)	-6	-18%	-16%	-13%	-2%
CCC12CN3CC(CC)(CN(C1)C3c1c[nH]c3ccccc13)C2=O (centres undefined)	.	-85%	16µM*	.	.
Oc1c(C(c2ccccc2)N2CCc3ccccc3C2)sc2ncnn12 (centres undefined)	10	?	?	-1%	8%
COc1ccc(OC)c(/C=C/c2ccc3ccccc3[n+]2C)c1	.	2µM*	2µM*	.	.
O=C(COC(=O)c1ccc(Br)c(S(=O)(=O)N2CCOCC2)c1)NCCc1ccccc1	16	4%	-13%	-4%	-1%
Cc1ccccc1N=C1NC(=O)/C(=C/c2cccn2C)S1	-1	16µM*	23µM*	-27%	-29%
CC1(C)Cc2c(ccc3ccccc23)C(=O)N1	?	?	21µM*	-17%	-17%
Cc1ccc(NC(=O)c2ccc(-n3cncn3)c([N+](=O)[O-])c2)cc1F	-14	?	?	-3%	2%
C/C(=C\c1ccccc1)C(=O)Nc1ccc(S(=O)(=O)Nc2ncccn2)cc1	9	-6%	6%	0%	1%
CCc1ccccc1N1CC(c2nc3ccccc3n2CCCOc2ccc(Cl)cc2)CC1=O (centres undefined)	.	-11%	-14%	.	.
CNc1cncc(-c2cccc(OC)c2F)n1	-6	-2%	-26%	14%	?
CC(C)C(=O)NC(Nc1ccccc1F)C(Cl)(Cl)Cl (centres undefined)	6	?	?	-2%	0%
CC(C)Cn1c(N)c(C(=O)NCCN2CCOCC2)c2nc3ccccc3nc21	-61*	?	18µM*	3%	4%
CCCCCCCC(=O)NNC(=O)Cc1ccccc1	4	-19%	-2%	-9%	3%
CN(Cc1ccccc1)C(=O)c1ccc(NC(=O)Cc2cccc(NC(=O)C3CCN(C(=O)C4CCCCC4)CC3)c2)cc1	-7	?	?	-5%	0%
CN1C/C(=C\c2ccc(N3CCOCC3)cc2)C(=O)/C(=C/c2ccc(N3CCOCC3)cc2)C1	-103*	?	21µM*	?	?
CCn1cc(C2=NC(C)CO2)c2ccccc21 (centres undefined)	-3	?	-27%	10µM*	11µM*
O=C(CCc1ccccc1)NNC(=O)c1cc(Cl)ccc1O	74	?	23µM*	?	-25%
COC(=O)c1ccccc1NC(=O)CSc1nc2sc3c(c2c(=O)[nH]1)CCCC3	.	12µM*	9.2µM*	.	.
CCCCCCCCCCCCCCCC(=O)OC[C@@H](NC(=O)C(Cl)Cl)[C@H](O)c1ccc([N+](=O)[O-])cc1	.	-2%	5%	.	.
CSc1sc(C(=O)NC(=O)NCc2ccncc2)c(C)c1-c1ccon1	-13	?	16µM*	-3%	-5%
N#CCCn1cc(/C=N/O)c(-c2ccc(-c3ccccc3)cc2)n1	-19	23µM*	?	?	?
